Assay results published in the supplement of paper PMC10849652.
The full data set covers some 7,900 targets. This sample favours those with a hit. About 0.6% of all pairs of compound and target were hits.

What was measured:
Assay in all cases: log2 fold change, soluble protein after heating vs DMSO (PISA); higher = thermal stabilisation; K562 cells, 10 uM, 30 min; active = over 0.2 and 3.5 SD of the protein, either way, in both replicates (recomputed)
[1] = compound: CC1=C(C=C(C=C1)NC(=O)C2=CC(=CC=C2)N(C)C)NC(=O)C3=CC=C(C=C3)O
Method in brief: (§1)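 Soluble protein was defined as the supernatant after 21,000xg for 90 min. It came from K562 cells at 2×10^6 cells/mL given 10 μM compound for 30 min, heated in aliquots for 3 min across 48°C-58°C, pooled, and extracted in PBS with 0.5% NP-40 at 4°C, and was quantified by TMTpro 16plex LC-MS/MS with equalised channel sums. Thermal stability against control samples, from duplicates, is reported as log2 fold change.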

[2] = compound: CC1=CC=C(C=C1)SC2=C3C=C(SC3=CN=C2)C(=O)N
Method in brief: as §1

[3] = compound: CC1=NC(=CC=C1)C2=C(N=C(N2)C(C)(C)C)C3=CC4=NC=CN=C4C=C3
Method in brief: as §1

Nexturastat A = compound: CCCCN(Cc1ccc(C(=O)NO)cc1)C(=O)Nc1ccccc1 [Nexturastat A]
Method in brief: as §1

vemurafenib = compound: CCCS(=O)(=O)Nc1ccc(F)c(C(=O)c2c[nH]c3ncc(-c4ccc(Cl)cc4)cc23)c1F [vemurafenib]
Method in brief: as §1

[4] = compound: CCCS(=O)(=O)Nc1ccc(F)c(C(=O)c2c[nH]c3ncc(Cl)cc23)c1F
Method in brief: as §1

givinostat = compound: CCN(CC)Cc1ccc2cc(COC(=O)Nc3ccc(C(=O)NO)cc3)ccc2c1 [givinostat]
Method in brief: as §1

barasertib = compound: CCN(CCCOc1ccc2c(Nc3cc(CC(=O)Nc4cccc(F)c4)[nH]n3)ncnc2c1)CCOP(=O)(O)O [barasertib]
Method in brief: as §1

volasertib = compound: CC[C@@H]1C(=O)N(C)c2cnc(Nc3ccc(C(=O)N[C@H]4CC[C@H](N5CCN(CC6CC6)CC5)CC4)cc3OC)nc2N1C(C)C [volasertib]
Method in brief: as §1

epoxomicin = compound: CC[C@H](C)[C@@H](C(=O)N[C@@H]([C@@H](C)O)C(=O)N[C@@H](CC(C)C)C(=O)[C@]1(CO1)C)NC(=O)[C@H]([C@@H](C)CC)N(C)C(=O)C [epoxomicin]
Method in brief: as §1

[5] = compound: CCn1c(C(=O)N(C2CC2)C2CC2)cc2c3c(ncn3C)c(Nc3cc(C)n(C)n3)nc21
Method in brief: as §1

[6] = compound: CN(C)CC(=O)Nc1ccc2[nH]c(=O)c3ccccc3c2c1
Method in brief: as §1

rosiglitazone = compound: CN(CCOC1=CC=C(C=C1)C[C@H]2C(=O)NC(=O)S2)C3=CC=CC=N3 (racemic) [rosiglitazone]
Method in brief: as §1

[7] = compound: CN1C2=C(C3=C1C(=O)N(N=C3)CC4=CC(=CC=C4)N)SC(=C2)S(=O)C
Method in brief: as §1

[8] = compound: CCCc1cc(C)[nH]c(=O)c1CNC(=O)c1cc(-c2ccnc(N3CCN(C)CC3)c2)cc2c1cnn2C(C)C
Method in brief: as §1

[9] = compound: CCn1cc(-c2ccnc3[nH]c(-c4cccc(CN(C)C)c4)cc23)c(-c2ccc(NC(=O)N(C)C)cc2)n1
Method in brief: as §1

[10] = compound: CN1CCC(CNc2ccc3ncc(-c4cccc(OC(F)(F)F)c4)n3n2)CC1
Method in brief: as §1

[11] = compound: CC1=C(C=C(C=C1)NC(=O)C2=CC(=CC=C2)C(C)(C)C#N)NC3=CC4=C(C=C3)N=CN(C4=O)C
Method in brief: as §1

[12] = compound: CC[C@@H]1C(=O)N(C)c2cnc(Nc3ccc(C(=O)NC4CCN(C)CC4)cc3OC)nc2N1C1CCCC1
Method in brief: as §1

[13] = compound: CC[C@H](C)N1C=C(C2=C(C=C(C=C21)C3=CN=C(C=C3)N4CCNCC4)C(=O)NCC5=C(C=C(NC5=O)C)C)C
Method in brief: as §1

Measured: log2 fold change

SYK (UniProt P43405)
inactive: [1] 0.015 | [2] -0.025 | [3] -0.386 | vemurafenib -0.097 | [4] -0.058 | givinostat 0.307 | barasertib -0.094 | volasertib 0.196 | epoxomicin 0.022 | [5] -0.021 | [6] -0.085 | rosiglitazone -0.006 | [7] -0.052
active: Nexturastat A 0.901

SSB (UniProt E7ERC4)
inactive: vemurafenib 0.264 | [8] 0.283 | [9] -0.076 | [6] -0.154 | [7] -0.34 | [10] 0.266

TCOF1 isoform 3 (UniProt Q13428)
inactive: [11] -0.051 | [1] 0.262 | Nexturastat A -0.429 | givinostat 0.047 | [12] 0.001 | epoxomicin -0.352 | [5] 0.03 | [9] 0.155 | [10] -0.436

TCOF1 isoform 6 (UniProt Q13428)
inactive: [11] 0.148 | [1] -0.078 | [3] -0.105 | vemurafenib 0.146 | [8] 0.545 | givinostat -0.024 | barasertib 0.008 | [12] 0.04 | [13] -0.132 | [5] -0.039 | [6] -0.219 | rosiglitazone -0.173

SNX2 isoform 2 (UniProt O60749)
Sequence of UniProt O60749 (O60749 whole entry, looked up): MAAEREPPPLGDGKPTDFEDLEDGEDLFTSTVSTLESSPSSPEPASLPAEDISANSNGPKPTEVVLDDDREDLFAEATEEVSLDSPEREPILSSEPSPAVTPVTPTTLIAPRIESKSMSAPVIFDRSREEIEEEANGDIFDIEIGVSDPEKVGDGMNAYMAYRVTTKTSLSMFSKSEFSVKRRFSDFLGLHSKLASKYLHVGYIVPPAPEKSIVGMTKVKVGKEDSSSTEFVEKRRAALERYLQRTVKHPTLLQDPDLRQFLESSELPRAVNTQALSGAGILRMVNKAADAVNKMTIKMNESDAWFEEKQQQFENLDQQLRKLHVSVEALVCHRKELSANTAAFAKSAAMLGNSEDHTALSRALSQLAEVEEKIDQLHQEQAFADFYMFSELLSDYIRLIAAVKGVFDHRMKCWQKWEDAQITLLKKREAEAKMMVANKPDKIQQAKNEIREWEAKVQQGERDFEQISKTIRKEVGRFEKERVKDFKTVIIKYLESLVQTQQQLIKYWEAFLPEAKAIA
inactive: [11] 0 | [2] -0.003 | [3] -0.039 | Nexturastat A 0.484 | vemurafenib -0.026 | [4] -0.144 | barasertib -0.054 | [12] -0.194 | volasertib -0.06 | epoxomicin 0.034 | [6] -0.161 | rosiglitazone 0.076 | [7] 0.086

SRSF6 (UniProt Q13247)
Sequence of UniProt Q13247 (Q13247 whole entry, looked up): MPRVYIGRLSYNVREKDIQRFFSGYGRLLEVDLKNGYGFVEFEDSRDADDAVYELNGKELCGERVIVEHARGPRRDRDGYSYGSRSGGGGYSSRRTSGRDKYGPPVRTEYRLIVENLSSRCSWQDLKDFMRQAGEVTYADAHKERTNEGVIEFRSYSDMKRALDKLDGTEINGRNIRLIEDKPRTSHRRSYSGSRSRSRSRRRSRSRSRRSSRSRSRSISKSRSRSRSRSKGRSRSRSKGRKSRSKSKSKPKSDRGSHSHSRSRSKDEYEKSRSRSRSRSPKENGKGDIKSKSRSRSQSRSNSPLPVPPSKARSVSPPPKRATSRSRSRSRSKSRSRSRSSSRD
inactive: [11] -0.012 | [2] -0.16 | [3] 0.126 | Nexturastat A 0.248 | vemurafenib -0.024 | [4] -0.058 | [8] 0.104 | givinostat 0.019 | barasertib -0.059 | [12] 0.011 | volasertib 0.174 | [13] 0.116 | epoxomicin -0.181 | [5] -0.004 | [9] 0.028 | [6] -0.08 | rosiglitazone -0.043 | [7] 0.207 | [10] 0.315

TAF6L (UniProt Q9Y6J9)
active: volasertib -0.537
inactive: [11] -0.042 | [1] 0.114 | [2] -0.055 | [4] -0.059 | [8] 0.091 | givinostat 0.075 | [13] 0.118 | [5] -0.179 | [9] -0.04 | [7] 0.081 | [10] -0.126

SLC35B1 isoform 2 (UniProt P78383)
Sequence of UniProt P78383 (P78383 whole entry, looked up): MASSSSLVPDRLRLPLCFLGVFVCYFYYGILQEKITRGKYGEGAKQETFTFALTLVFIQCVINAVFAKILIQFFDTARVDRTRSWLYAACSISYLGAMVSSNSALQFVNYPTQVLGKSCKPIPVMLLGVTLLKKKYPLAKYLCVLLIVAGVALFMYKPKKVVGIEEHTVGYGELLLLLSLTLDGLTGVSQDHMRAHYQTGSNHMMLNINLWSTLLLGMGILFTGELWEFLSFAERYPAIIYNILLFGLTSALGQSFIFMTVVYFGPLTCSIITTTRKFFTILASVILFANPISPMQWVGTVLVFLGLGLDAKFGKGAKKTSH
inactive: [11] 0.165 | [1] -0.109 | [3] 0.054 | Nexturastat A 0.072 | vemurafenib 0.267 | [8] -0.221 | givinostat 0.069 | barasertib -0.055 | [12] 0.123 | [13] -0.017 | epoxomicin 0.066 | [5] 0.001 | [6] 0.075 | rosiglitazone 0.044 | [7] -0.111

SUPT5H isoform 2 (UniProt O00267)
inactive: vemurafenib 0.232 | [6] 0.149

SLC9A6 isoform 3 (UniProt Q92581)
Sequence of UniProt Q92581 (Q92581 whole entry, looked up): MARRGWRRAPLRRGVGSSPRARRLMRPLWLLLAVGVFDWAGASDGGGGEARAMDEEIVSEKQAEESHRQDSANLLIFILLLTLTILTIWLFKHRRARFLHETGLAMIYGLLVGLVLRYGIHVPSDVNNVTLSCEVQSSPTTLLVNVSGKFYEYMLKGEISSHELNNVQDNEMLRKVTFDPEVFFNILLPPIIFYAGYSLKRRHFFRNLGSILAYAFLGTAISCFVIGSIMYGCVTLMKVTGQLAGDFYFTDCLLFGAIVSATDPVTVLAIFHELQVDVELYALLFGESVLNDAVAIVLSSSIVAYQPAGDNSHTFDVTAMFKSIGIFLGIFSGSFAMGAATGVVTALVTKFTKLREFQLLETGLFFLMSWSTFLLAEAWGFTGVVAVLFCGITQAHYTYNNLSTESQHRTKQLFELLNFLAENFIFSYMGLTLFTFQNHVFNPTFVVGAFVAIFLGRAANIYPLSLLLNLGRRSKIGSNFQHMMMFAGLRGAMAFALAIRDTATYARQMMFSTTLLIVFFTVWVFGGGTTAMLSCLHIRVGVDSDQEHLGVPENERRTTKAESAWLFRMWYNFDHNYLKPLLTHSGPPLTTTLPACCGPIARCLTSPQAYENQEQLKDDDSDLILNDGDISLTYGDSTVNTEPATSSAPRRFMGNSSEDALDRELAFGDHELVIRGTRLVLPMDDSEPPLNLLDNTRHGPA
inactive: [2] -0.152 | [4] -0.152 | givinostat -0.021 | barasertib 0.109 | [12] -0.041 | volasertib -0.045 | [5] 0.045 | rosiglitazone -0.091 | [7] 0.008

SREBF1 isoform 4 (UniProt P36956)
active: [8] -0.932
inactive: [3] 0.035 | Nexturastat A 0.063 | givinostat 0.051 | barasertib -0.071 | [12] -0.511 | epoxomicin -0.035 | [5] -0.047 | rosiglitazone 0.025 | [7] 0.198

STK17B (UniProt O94768)
Sequence of UniProt O94768 (O94768 whole entry, looked up): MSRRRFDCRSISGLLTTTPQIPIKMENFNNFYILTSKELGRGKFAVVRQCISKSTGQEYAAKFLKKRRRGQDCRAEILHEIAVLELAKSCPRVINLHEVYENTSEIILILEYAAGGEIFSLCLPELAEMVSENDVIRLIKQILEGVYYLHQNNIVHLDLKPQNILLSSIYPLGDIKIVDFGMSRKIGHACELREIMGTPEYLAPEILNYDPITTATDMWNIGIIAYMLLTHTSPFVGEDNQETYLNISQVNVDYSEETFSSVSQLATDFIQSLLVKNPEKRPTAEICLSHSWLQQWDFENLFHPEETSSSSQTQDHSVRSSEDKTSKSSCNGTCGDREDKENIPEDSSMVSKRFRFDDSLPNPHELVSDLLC
inactive: [3] 0.031 | givinostat 0.16 | barasertib 0.29 | [5] -0.099 | rosiglitazone 0.07

STK11IP (UniProt Q8N1F8)
Sequence of UniProt Q8N1F8 (Q8N1F8 whole entry, looked up): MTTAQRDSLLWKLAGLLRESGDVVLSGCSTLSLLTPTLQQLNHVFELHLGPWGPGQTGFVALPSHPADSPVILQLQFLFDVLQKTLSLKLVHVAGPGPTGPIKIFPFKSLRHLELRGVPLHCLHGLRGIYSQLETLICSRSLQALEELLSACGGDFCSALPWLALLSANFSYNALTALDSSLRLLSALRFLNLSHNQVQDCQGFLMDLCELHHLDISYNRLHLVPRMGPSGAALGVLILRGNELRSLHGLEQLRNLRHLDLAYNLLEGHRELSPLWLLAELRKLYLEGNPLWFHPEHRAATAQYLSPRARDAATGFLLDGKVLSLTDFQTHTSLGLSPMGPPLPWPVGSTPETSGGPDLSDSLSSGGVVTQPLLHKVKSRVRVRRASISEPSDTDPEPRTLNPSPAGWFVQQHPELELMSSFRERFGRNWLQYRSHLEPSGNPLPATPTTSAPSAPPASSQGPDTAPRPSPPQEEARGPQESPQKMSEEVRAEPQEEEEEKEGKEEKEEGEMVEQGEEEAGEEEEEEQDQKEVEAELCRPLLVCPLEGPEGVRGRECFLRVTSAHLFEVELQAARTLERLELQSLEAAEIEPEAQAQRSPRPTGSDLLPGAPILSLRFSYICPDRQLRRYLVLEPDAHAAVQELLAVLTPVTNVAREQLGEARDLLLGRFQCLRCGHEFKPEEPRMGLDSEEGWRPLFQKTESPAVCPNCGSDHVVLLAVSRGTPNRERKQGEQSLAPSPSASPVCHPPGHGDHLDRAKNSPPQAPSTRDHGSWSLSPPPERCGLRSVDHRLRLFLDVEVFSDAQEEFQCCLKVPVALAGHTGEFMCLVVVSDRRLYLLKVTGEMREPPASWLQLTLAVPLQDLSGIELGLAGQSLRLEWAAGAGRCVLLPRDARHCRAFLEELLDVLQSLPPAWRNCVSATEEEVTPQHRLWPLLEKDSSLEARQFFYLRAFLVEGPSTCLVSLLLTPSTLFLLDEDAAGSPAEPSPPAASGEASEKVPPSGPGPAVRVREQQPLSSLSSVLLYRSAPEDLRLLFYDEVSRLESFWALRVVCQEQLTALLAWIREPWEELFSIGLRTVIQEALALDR
inactive: [11] 0.095 | [2] 0.038 | [3] -0.071 | Nexturastat A 0.118 | vemurafenib -0.159 | [4] 0.061 | [8] 0.063 | givinostat -0.017 | barasertib 0.008 | [12] -0.224 | [13] 0.103 | epoxomicin 0.069 | [5] -0.051 | [9] -0.006 | [6] 0.025 | rosiglitazone 0.011 | [7] 0.026 | [10] -0.233
active: volasertib -0.517

SMARCB1 (UniProt Q12824)
inactive: [11] 0.188 | [3] 0.101 | vemurafenib 0.065 | [12] -0.058 | [9] 0.053 | [6] -0.116 | [7] 0.127 | [10] -0.222

SLC46A1 (UniProt Q96NT5)
inactive: vemurafenib 0.056 | givinostat 0.011 | [12] 0.156 | [5] -0.072 | [9] -0.072 | [6] -0.041 | [10] 0.087

SLC35B4 (UniProt Q969S0)
Sequence of UniProt Q969S0 (Q969S0 whole entry, looked up): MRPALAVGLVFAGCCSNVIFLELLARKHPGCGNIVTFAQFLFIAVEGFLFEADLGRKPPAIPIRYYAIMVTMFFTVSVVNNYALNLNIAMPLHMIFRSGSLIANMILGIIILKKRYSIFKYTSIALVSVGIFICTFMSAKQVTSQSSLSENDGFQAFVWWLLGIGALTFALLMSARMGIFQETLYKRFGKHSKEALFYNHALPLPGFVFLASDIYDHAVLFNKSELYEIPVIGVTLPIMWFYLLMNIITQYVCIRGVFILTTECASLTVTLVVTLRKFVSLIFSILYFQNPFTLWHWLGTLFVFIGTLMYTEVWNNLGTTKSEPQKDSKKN
inactive: [11] 0.018 | [3] -0.064 | Nexturastat A -0.061 | vemurafenib 0.062 | [8] -0.002 | givinostat 0.077 | barasertib -0.01 | [12] -0.003 | [13] -0.041 | epoxomicin 0.044 | [5] 0.042 | [6] -0.134 | rosiglitazone 0.005

SSBP4 (UniProt U3KPY3)
inactive: vemurafenib -0.095 | [8] -0.028 | [6] 0.049

TATDN2 (UniProt Q93075)
Sequence of UniProt Q93075 (Q93075 whole entry, looked up): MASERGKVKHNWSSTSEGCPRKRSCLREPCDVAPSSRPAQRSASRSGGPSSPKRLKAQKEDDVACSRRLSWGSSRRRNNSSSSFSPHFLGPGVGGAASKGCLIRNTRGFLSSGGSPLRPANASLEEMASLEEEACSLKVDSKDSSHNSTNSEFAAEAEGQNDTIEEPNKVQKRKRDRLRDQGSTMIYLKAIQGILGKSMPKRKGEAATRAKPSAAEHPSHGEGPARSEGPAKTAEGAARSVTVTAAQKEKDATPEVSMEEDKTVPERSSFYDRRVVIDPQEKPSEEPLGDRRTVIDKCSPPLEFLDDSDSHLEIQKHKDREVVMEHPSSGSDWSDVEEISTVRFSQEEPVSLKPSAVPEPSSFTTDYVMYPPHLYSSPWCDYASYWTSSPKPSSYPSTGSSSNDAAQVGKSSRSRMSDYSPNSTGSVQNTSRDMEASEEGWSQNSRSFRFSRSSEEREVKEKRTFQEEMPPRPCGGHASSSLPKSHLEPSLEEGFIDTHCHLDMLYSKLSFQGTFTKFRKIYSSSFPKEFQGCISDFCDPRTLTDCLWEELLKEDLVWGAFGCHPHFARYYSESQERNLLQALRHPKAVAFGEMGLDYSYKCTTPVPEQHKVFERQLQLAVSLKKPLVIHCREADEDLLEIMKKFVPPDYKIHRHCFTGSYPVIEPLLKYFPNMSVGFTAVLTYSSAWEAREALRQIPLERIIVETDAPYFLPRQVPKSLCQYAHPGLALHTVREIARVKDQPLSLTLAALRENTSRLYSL
inactive: [11] -0.256 | [2] 0.048 | [3] -0.07 | Nexturastat A 0.092 | vemurafenib 0.168 | [4] 0.019 | givinostat -0.004 | barasertib 0.126 | [12] 0.071 | volasertib -0.008 | [13] 0.104 | epoxomicin -0.096 | [5] 0.044 | [9] -0.071 | [6] -0.098 | rosiglitazone 0.082 | [7] 0.046 | [10] -0.076

SLC8B1 (UniProt Q6J4K2)
Sequence of UniProt Q6J4K2 (Q6J4K2 whole entry, looked up): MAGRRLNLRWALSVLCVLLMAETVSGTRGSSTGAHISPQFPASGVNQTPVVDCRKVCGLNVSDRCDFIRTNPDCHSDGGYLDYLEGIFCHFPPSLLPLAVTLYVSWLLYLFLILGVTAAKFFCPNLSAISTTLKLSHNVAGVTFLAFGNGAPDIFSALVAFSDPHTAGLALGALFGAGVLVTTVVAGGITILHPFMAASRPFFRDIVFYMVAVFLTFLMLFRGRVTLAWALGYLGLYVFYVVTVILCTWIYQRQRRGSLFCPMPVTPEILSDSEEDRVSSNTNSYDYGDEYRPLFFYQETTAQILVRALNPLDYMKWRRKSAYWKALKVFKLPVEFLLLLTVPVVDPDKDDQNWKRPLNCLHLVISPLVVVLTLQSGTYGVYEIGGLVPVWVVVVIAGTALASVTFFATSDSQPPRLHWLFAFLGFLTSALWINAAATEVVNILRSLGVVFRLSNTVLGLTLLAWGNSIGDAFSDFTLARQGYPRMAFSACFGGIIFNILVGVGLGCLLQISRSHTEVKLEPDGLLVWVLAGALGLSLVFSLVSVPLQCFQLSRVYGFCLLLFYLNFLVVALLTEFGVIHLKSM
inactive: [1] 0.038 | [2] -0.28 | [3] -0.022 | vemurafenib -0.075 | [4] -0.021 | givinostat 0.069 | barasertib -0.167 | volasertib 0.156 | [5] 0.09 | [9] 0.091 | [6] -0.005 | rosiglitazone 0.058 | [7] 0.086 | [10] -0.509

SYNE1 (UniProt Q8NF91)
active: Nexturastat A 0.612
inactive: [11] -0.126 | [1] -0.051 | [3] -0.17 | vemurafenib -0.045 | [8] -0.044 | givinostat 0.199 | barasertib 0.047 | [12] -0.01 | [13] -0.048 | epoxomicin 0.047 | [5] -0.142 | [9] -0.113 | [6] 0.042 | rosiglitazone 0.031 | [7] 0.051 | [10] -0.208
